A selection: hits, their analogues and other compounds. The true share with any hit is near 2.8%.
dFosB act: mouse delta FosB homodimer activation; P13346; purified delta FosB, TAMRA-CDK5 oligo fluorescence polarization; percent of positive-control signal above neutral wells; activation, % at 25 µM; 0.99% of 340,000 active;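 active means mean activation above about 17%, with every replicate also reaching it, limit read from the data, passing the limit was not always enough; inconclusive means only one of the two conditions met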
CDK5 inh: blocks human CDK5/p35 kinase activity. inhibition, % at 10 µM. Q00535+Q15078. 0.01% of 330,000 active. Recombinant CDK5/p35, ADP-Glo luminescence, 60 min. AID 488839;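 active means highest replicate inhibition of at least 50% and at least 75% of replicates reaching 50%; inconclusive means only one of the two criteria met; inactive means both criteria failed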
SIRT5 inh: blocks human SIRT5 desuccinylation of peptide; Q9NXA8; AID 652115; inhibition, % at 15 µM; 1.1% of 330,000 active; Purified SirT5, succinyl-peptide AMC, trypsin-coupled fluorescence; in the data active means inhibition above about 15%; inconclusive means no clear call, values can overlap the other calls
Target sequence (Q9NXA8 whole entry, looked up): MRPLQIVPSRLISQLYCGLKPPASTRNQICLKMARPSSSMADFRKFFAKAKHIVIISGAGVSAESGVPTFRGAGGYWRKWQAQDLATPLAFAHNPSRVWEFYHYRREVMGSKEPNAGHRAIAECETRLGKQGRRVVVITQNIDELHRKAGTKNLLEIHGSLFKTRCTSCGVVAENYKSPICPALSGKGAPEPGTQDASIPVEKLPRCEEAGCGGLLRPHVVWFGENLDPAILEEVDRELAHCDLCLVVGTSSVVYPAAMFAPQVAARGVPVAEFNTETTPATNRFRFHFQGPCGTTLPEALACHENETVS
PglD inh: blocks C. jejuni PglD acetyltransferase activity; 0.098% of 360,000 active; AID 602405; inhibition, % at 12.5 µM; purified PglD enzyme, DTNB colorimetric CoA detection; in the data active means inhibition above about 16%, passing the limit was not always enough; inconclusive means no clear call, values can overlap the other calls
PvdQ acylase: blocks Pseudomonas aeruginosa PvdQ acylase activity | purified PvdQ acylase, fluorescence plate reader | inhibition, % at 10 µM | 0.063% of 340,000 active | AID 488965; in the data active means inhibition above about 30%, passing the limit was not always enough; inconclusive means no clear call, values can overlap the other calls
FGF22 binding: shifts melting point of recombinant human FGF22; 1.5% of 340,000 active; AID 651658; activity (Tm shift, normalised), % at 9.99 µM; Q9HCT0; recombinant FGF22 thermal shift, SYPRO orange fluorescence; percent of sucrose octasulfate shift, DMSO zero;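 active means mean Tm shift, scaled 0 neutral to 100 positive control, at about 1.3% or above, every replicate too, limit read from the data; inconclusive means no clear call, values can overlap the other calls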
Target sequence (Q9HCT0 whole entry, looked up): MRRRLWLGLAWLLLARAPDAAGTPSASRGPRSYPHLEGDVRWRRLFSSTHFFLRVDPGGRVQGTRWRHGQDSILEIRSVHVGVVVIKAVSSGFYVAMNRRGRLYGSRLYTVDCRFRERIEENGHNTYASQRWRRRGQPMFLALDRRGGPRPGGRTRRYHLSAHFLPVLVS
A number is an active result; . = inactive; ? = inconclusive; / = no result shown.

SMILES	dFosB act	CDK5 inh	SIRT5 inh	PglD inh	PvdQ acylase	FGF22 binding
O=S(=O)(c1ccc(F)cc1)N1CCN(C(=S)NCc2ccccc2)CC1	.	.	.	/	.	44
O=C(c1ccccc1F)N(Cc1cccnc1)Cc1cc2cc3c(cc2[nH]c1=O)OCCO3	.	.	.	.	.	43.0
O=C1CN(S(=O)(=O)c2ccccc2)C[C@@H]2[C@H](c3ccc(C#Cc4ccccc4)cc3)[C@H](CO)N12	/	/	25	/	/	/
CC(NC(=S)Nc1ccc(F)cc1)c1ccccc1 (stereo not drawn)	.	.	.	.	.	/
Cc1noc(C)c1NC(=O)N(C)C[C@@H]1Oc2ncc(C#CC3CCCC3)cc2C(=O)N([C@H](C)CO)C[C@@H]1C	/	/	.	.	/	.
COC(=O)c1nc(Cl)c(Cl)c(N)c1Cl	.	.	17	/	.	.
Cc1ccc(NC(=O)Cn2ncc3c([nH]c4ccccc43)c2=O)cc1Cl	55.4	.	.	.	.	.
COCCNC(=O)[C@H]1[C@H](CO)[C@H]2Cn3c(cccc3=O)[C@@H]1N2Cc1cccc(Cl)c1	/	/	.	.	/	.
COc1ccc(/C=C/C(=O)Nc2ccccc2)cc1OC	.	.	.	/	.	.
CCOc1ccccc1C(=O)N[C@H](C(=O)NCc1ccccc1)C(C)C	.	.	.	/	.	43
OCc1ccc(N=Nc2ccccc2)cc1	.	.	.	.	.	.
C[C@@H]1CN([C@@H](C)CO)C(=O)Cc2cc(NS(=O)(=O)c3ccccc3)ccc2O[C@H]1CN(C)Cc1ccc2c(c1)OCO2	/	/	.	.	/	.
C[C@@H]1CN([C@H](C)CO)C(=O)c2cc(/C=C/c3ccccc3)cnc2O[C@H]1CN(C)S(=O)(=O)c1ccc(F)cc1	/	/	.	.	/	.
CCN(CC)S(=O)(=O)c1ccc(C(=O)N2CCc3ccccc32)cc1	.	.	16.2	/	.	.
O=S1(=O)CC(N2CCN(CCO)CC2)CN1Cc1cn(Cc2cccc(C(F)(F)F)c2)nn1 (stereo not drawn)	/	/	23.4	/	/	.
CCCN1C[C@@H](C)[C@H](OC)CN(C)C(=O)c2cc(NC(=O)c3cnccn3)ccc2OC[C@H]1C	/	/	17	.	/	.
COc1cc(OC)c(-c2c3cc(O)c(=O)cc-3oc3cc(O)c(O)cc23)cc1OC	22	.	.	/	.	.
CC(=O)Nc1c(O)nc(SC/C=C/CSc2nc(O)c(NC(C)=O)c(=O)[nH]2)[nH]c1=O	.	.	.	/	.	43.0
O=C(Cc1cccc2ccccc12)NN1C(=O)/C(=C\c2cccnc2)SC1=S	141	.	.	.	.	.
CCOC(=O)c1[nH]ncc1CN1CCCC(C(=O)c2cccc(OC(C)C)c2)C1 (stereo not drawn)	.	.	/	.	.	/
Cc1ccc(C)c(S(=O)(=O)N=Nc2c(O)[nH]c3ccccc23)c1	.	.	.	/	.	43.1
Cc1nc2ccc(NC(=O)c3cc(S(=O)(=O)N4CCOCC4)ccc3C)cc2s1	.	.	/	.	.	/
O=C(Oc1cc(Cl)ccc1Cl)C1=CC=CN2CCS(=O)(=O)N=C12	.	.	.	.	.	16
COc1ccccc1C1CCN(Cc2ccccc2)CC1	.	.	.	.	.	.
O=C(Cn1nnc(-c2ccccc2F)n1)Nc1ccc2c(c1)OCCO2	.	.	.	.	.	.
SMILES	dFosB act	CDK5 inh	SIRT5 inh	PglD inh	PvdQ acylase	FGF22 binding
C[C@H](CO)N1C[C@H](C)[C@H](CN(C)C(=O)Nc2ccc(F)cc2)Oc2cc(/C=C/c3ccccc3)ccc2S1(=O)=O	/	/	21	.	/	.
CC(=O)OC1CC2(C)C(C(C)=O)CCC2C2CCC3=CC(=O)CCC3(C)C12 (stereo not drawn)	.	.	/	.	.	43.3
Cc1ccc(S(=O)(=O)N2C[C@H]3n4c(=O)ccc(=O)n4C[C@H](OC(=O)NCc4ccco4)[C@@]3(O)C2)cc1	/	/	33	.	/	.
CC(=O)NC[C@@H]1[C@@H](c2ccc(-c3ccccc3F)cc2)[C@@H](CO)N1CCC(F)(F)F	/	/	25	/	/	/
C[C@H]1CN([C@@H](C)CO)S(=O)(=O)c2ccc(-c3cccc(C(=O)N(C)C)c3)cc2O[C@H]1CN(C)Cc1ccc2c(c1)OCO2	/	/	.	.	/	.
COc1ccc(/C=C2/C(=O)N(Cc3ccccc3)N=C2C)cc1	.	.	.	/	.	.
Cc1ncsc1C(=O)Nc1nc2c(s1)CCCC2	.	.	.	.	.	.
COc1ccc(NC(=O)Nc2ccc3c(c2)C(=O)N([C@@H](C)CO)C[C@@H](C)[C@@H](CN(C)Cc2ccncc2)O3)cc1	/	/	27.3	.	/	.
S=C1NC2=C(C(c3ccc(Br)cc3)N1)N1CCC2CC1 (stereo not drawn)	.	.	/	.	.	/
CCSc1ccc(-c2cccc([N+](=O)[O-])c2)nn1	.	.	.	.	48.4	.
Cc1noc(C)c1NC(=O)Nc1cccc2c1O[C@H](CN(C)S(=O)(=O)c1cn(C)cn1)[C@H](C)CN([C@@H](C)CO)C2=O	/	/	.	.	/	.
C[C@@H]1CN([C@H](C)CO)S(=O)(=O)c2ccc(-c3cccc(F)c3)cc2O[C@H]1CN(C)C(=O)Nc1cc(F)ccc1F	/	/	16	.	/	.
CCCN1C[C@@H](C)[C@H](OC)CN(C)C(=O)c2cc(NC(=O)c3cnccn3)ccc2OC[C@@H]1C	/	/	.	.	/	.
CCN(CC)CCNc1nc2cc(OC)c(OC)cc2c2nc(-c3ccccc3)nn12	151.3	.	/	.	.	/
CNS(=O)(=O)c1ccc2c3c(cccc13)C(=O)N2	.	.	.	.	.	.
O=C(c1cccc(F)c1)N1CC[C@H]2[C@H](CO)Nc3ccc(C#Cc4cccc(F)c4)cc3[C@H]21	/	/	.	/	/	/
Cc1cccc2c1-c1sc(C(=O)Nc3ccccc3N3CCN(C)CC3)cc1CO2	26	.	.	.	.	.
CC1CC(C(F)(F)F)n2nc(C(=O)O)cc2N1 (stereo not drawn)	.	.	.	.	.	/
Cc1noc(C)c1S(=O)(=O)Nc1ccc2c(c1)C(=O)N([C@@H](C)CO)C[C@@H](C)[C@H](CN(C)Cc1ccncc1)OCCCC[C@@H](C)O2	/	/	.	.	/	.
O=C(c1cc([N+](=O)[O-])cc([N+](=O)[O-])c1)N1CCCc2ccccc21	.	.	.	/	.	43.1
CO[C@@H](CN(C)S(=O)(=O)c1ccc(Cl)cc1)[C@H](C)CN([C@H](C)CO)S(=O)(=O)c1cccc(Cl)c1	/	/	16	.	/	.
O=C(N/N=C/c1ccccc1F)c1cc2c(ccc3ccccc32)o1	.	.	.	.	.	.

Compound activity as filed in PubChem BioAssay.
